# Assay results published in PubChem BioAssay AID1159606 (Sanford-Burnham Center for Chemical Genomics, 2016).
# The whole screen tested about 360,000 compounds, of which about 7,300 (2%) were called active. The entries come from a sample that favours actives as a whole. Unmarked numbers belong to inactive results. Cut-off read from the data, not from the text of the source: active = inhibition above about 50%; inactive = the rest.
# Test: inhibitors of TWEAK-Fn14 signaling, primary screen, luciferase reporter cells, uHTS (AID 1159606)
# Conditions: TWEAK-stimulated Fn14 reporter cells, luciferase luminescence, 8 h; at 10 µM; active compounds read high
row,SMILES,inhibition
1,C/C(=N/NC(=O)c1ccncc1)c1ccc2c(c1)OCO2,11.5%
2,CCOc1ccc(-n2c(SC(C)C(=O)OC)nc3c(c2=O)SCC3)cc1 (stereo unspecified),1.38%
3,CC(=O)Nc1ccc(S(=O)(=O)Nc2nc3n(n2)C(c2ccccc2)CC(=O)N3)cc1 (stereo unspecified),-1.82%
4,CCOC(=O)[C@H]1Nc2ccc(Cl)cc2[C@@H]2[C@H]1C1CC(c3ccccc31)N2C(=O)OCc1ccccc1 (stereo partly specified),-23.5%
5,COc1ccc(-c2nn(C)c(=O)c3ccccc23)cc1NC(=O)COc1ccccc1,71.2% (active)
6,COc1ccccc1-n1nnnc1S(=O)(=O)Cc1ccc(Cl)cc1,102% (active)
7,Nc1ccccc1SC(C[N+](=O)[O-])c1ccccc1 (stereo unspecified),61.3% (active)
8,CC1CC(=O)Nc2ccccc2N1C(=O)COc1ccc2cc(Br)ccc2c1 (stereo unspecified),-17.9%
9,CCOc1c(Nc2cccc(Cl)c2)c(=O)c1=O,6.24%
10,OCC1(Cc2ccccc2C(F)(F)F)CCN(Cc2ccncc2)CC1,14.4%
11,O=C(c1[nH]ncc1-c1ccc(Cl)cc1)C1CO1 (stereo unspecified),66.5% (active)
12,FC(F)(F)C1CCCN(c2nsc3ccccc23)C1 (stereo unspecified),7.5%
13,COc1ccccc1-n1c(SCC(=O)Nc2ccc(Cl)cc2)nc(O)c(Cc2ccccc2)c1=O,-7.18%
14,Cc1c(NC(=O)c2coc(=O)c(Br)c2)c(=O)n(-c2ccccc2)n1C,65.9% (active)
15,CCCCCc1c(-c2ccc(OC)c(OC)c2)ncn1CCc1ccccc1OC,62.6% (active)
16,CC(=O)c1ccc(S(=O)(=O)N2CCN(C(=O)/C=C/c3ccc4ccccc4n3)CC2)cc1,6.75%
17,CC(=O)c1nc(N2C(=O)C3CC=C(C)CC3C2=O)sc1C (stereo unspecified),-2.22%
18,O=C(O)CCn1cc(/C=C/C(=O)c2ccc(Cl)cc2)c(-c2cccc(Br)c2)n1,66% (active)
19,O=c1c2ccccc2c(-c2ccc(F)cc2)nn1-c1ccc(C(F)(F)F)cc1,-4.84%
20,O=C1N/C(=C/c2cccn2-c2ccccc2)C(=O)N1c1cccc(Cl)c1,62.3% (active)
21,CC(C)C1Cc2[nH][nH]c(=O)c2C(c2ccc(Cl)cc2)O1 (stereo unspecified),-23.3%
22,CCN(CC)CCN(C)C(c1ccnc2ccccc12)c1nnnn1-c1ccc2c(c1)OCCO2 (stereo unspecified),29.9%
23,Cc1ccc(Oc2cc(NC(=O)CCCn3nc(C)c([N+](=O)[O-])c3C)cc([N+](=O)[O-])c2)cc1,29.9%

row,SMILES,inhibition
1,CN(C)c1cccc(NC(=O)c2ccc(-c3ccc(F)c(F)c3)c3ccoc23)c1,-36.6%
2,CCOC(=O)[C@]12CCCC=C1N(Cc1ccc3c(c1)OCO3)C(=O)[C@H](CC(=O)N1CCN(C(=O)c3ccco3)CC1)C2,10.3%
3,Cc1cccc(CN2CCN(C3CN(Cc4cn(Cc5ccccc5F)nn4)S(=O)(=O)C3)CC2)c1 (stereo unspecified),-19.2%
4,CCCc1nn(C)c2c(=O)[nH]c(-c3cc(S(N)(=O)=O)ccc3OCC)nc12,-1.76%
5,COc1ccc(NC(=O)c2ccccc2CC[N+](=O)[O-])cc1,2.4%
6,CCOc1ccc(CCNC(=O)COC(=O)C2CCN(c3ccc(C(F)(F)F)cn3)CC2)cc1OCC,6.43%
7,COc1ccc(CNc2c(CO)cnc3c2cnn3C)cc1,-5.49%
8,O=C(Nc1ccc(CSc2ccccc2)cc1)c1ccc(CN2CCOCC2)cc1,62.3% (active)
9,COc1ccc(OC)c(C(=O)NC2CCCc3c2cnn3-c2cc(C)cc(C)c2)c1 (stereo unspecified),-50.2%
10,O=C1CSC(=S)N1c1ccc(Cl)c(Cl)c1,49.6%
11,Cc1ccc(Nc2nc(-c3ccc(O)cc3O)cs2)nc1,-37.9%
12,COc1cc(/C=C/C(=O)OCC(=O)Nc2cccc(Oc3ccccc3)c2)ccc1O,14.2%
13,O=C(Nc1ccc2c(c1)OCO2)C1CC1(Cl)Cl (stereo unspecified),-7.08%
14,CCCCCCN1CCN(C2CN(Cc3cn(CCCCCC)nn3)S(=O)(=O)C2)CC1 (stereo unspecified),6.81%
15,Cc1c(CCC(=O)O)c(=O)oc2c(C)c(OCc3ccccc3Cl)ccc12,55.7% (active)
16,O=C(COC(=O)c1ccc(O)cc1O)c1ccc2c(c1)OCCO2,-18.5%
17,CCCNC(=O)c1c(Cl)cnn1-c1ccc(C)cc1,-19.4%
18,Cc1cc(C)c(C)c(S(=O)(=O)Nc2ccc(O)cc2)c1C,22.9%
19,CS(=O)(=O)N(Cc1ccccc1)c1ccc(C(=O)NN=C2CCCCCC2)cc1,-6.55%
20,COc1cccc(-n2c(SCC(=O)NC3CCS(=O)(=O)C3)nc3ccccc3c2=O)c1 (stereo unspecified),6.23%
21,COc1cccc(-c2cc(NC(C)=O)c3ncc(-c4cccc(C(C)=O)c4)n3c2)c1,12.6%
22,O=C(CCc1ccccc1)Nc1nn[nH]n1,-6.61%
23,CCCc1ccc(-c2c(C)sc(NC(=O)c3ccnn3C)c2C#N)cc1,13.3%

row,SMILES,inhibition
1,CC1CCCCC1NC(=O)/C(C#N)=C/C=C/c1ccccc1[N+](=O)[O-] (stereo unspecified),84.9% (active)
2,Cc1ccnc(N2C(=O)c3ccc([N+](=O)[O-])cc3C2=O)c1,5.4%
3,CS(=O)(=O)N(CC(=O)N1CCN(Cc2ccccc2)CC1)c1ccc2c(c1)OCCO2,14.7%
4,COc1cccc(NC(=O)c2ccc3c(SCC(=O)O)c4c(nc3c2)CCCC4)c1,-6.4%
5,O=C1Nc2ccccc2NC(c2ccc3c(c2)OCO3)=C1N(Cc1ccc(F)cc1)C(=O)c1ccco1,9.28%
6,COc1ccc2oc(N)nc2c1,-11.6%
7,CC1=C(C)CC2C(=O)N(c3cccc4ccccc34)C(=O)C2C1 (stereo unspecified),11.9%
8,CN(C(=O)c1ccccn1)c1nnc(-c2ccccn2)s1,-1.91%
9,COc1ccccc1NS(=O)(=O)c1ccc(C(=O)N2CCN(c3ccccc3O)CC2)cc1,9.79%
10,CCOC(=O)c1c(N=CN(C)C)c(C#N)c2n1CCCC2,-13.8%
11,CCOC(=O)c1c(-c2ccc(C)cc2)csc1/N=C(\C)C1=C(O)c2ccccc2C1=O,66.2% (active)
12,OCCC1CN(Cc2cccc(O)c2)CCN1CCc1ccccc1 (stereo unspecified),15.9%
13,COc1ccc(Sc2ccc(NC(=O)c3cccc(Cl)c3)cc2C#N)cc1,26.3%
14,c1ccc(CN2CCC(N=C3NN=C(c4ccc5c(c4)OCCO5)CS3)CC2)cc1,57.6% (active)
15,O=C(CSc1nc2ccccc2c(=O)n1Cc1ccc(F)cc1)NCC1CCCO1 (stereo unspecified),-1.57%
16,O=C1CC[C@@H](C(=O)N2CSC[C@@H]2C(=O)Nc2ccc(C(F)(F)F)cc2)N1,22.5%
17,Cc1ccc(S(=O)(=O)C(C#N)c2nc3ccccc3nc2N2CCCC2)cc1C (stereo unspecified),12.6%
18,COCCCNC(=O)CNC(=O)c1nn(-c2ccc(OC)cc2)c(=O)c2ccccc12,23.9%
19,c1ccc(C(=NNc2nc3ccccc3s2)c2ccccn2)cc1,44.1%
20,COc1ccc(NC(=O)C2Cc3c(-c4ccc5c(c4)OCO5)ccnc3O2)cn1 (stereo unspecified),14.2%
21,Cc1cc(C)c(C)c(S(=O)(=O)Nc2cccnc2)c1C,-12.5%
22,Cc1cccc(N=C2SC(C)CN2C(=O)CN2C(=O)NC3(CCCC3)C2=O)c1 (stereo unspecified),5.82%
23,Cc1nccn1CCC1CCCCN1C(=O)CCc1nnc(-c2ccsc2)o1 (stereo unspecified),-14.9%

row,SMILES,inhibition
1,Cc1ccc(S(=O)(=O)N(CC(=O)N/N=C/c2ccc(F)cc2)c2cccc3cccnc23)cc1,-1.02%
2,COc1ccc(C)cc1S(=O)(=O)N(CC(=O)Nc1cccc([N+](=O)[O-])c1)c1ccc(C)cc1,61.9% (active)
3,COC(=O)[C@]12CCCCC=C1N(CCC1=CCCCC1)C(=O)[C@H](CC(=O)NCC1CCCCC1)C2,9.77%
4,CN1C(=O)c2ccc(NC(=O)C3CCCCC3)cc2C1=O,-18.9%
5,CC(NS(=O)(=O)c1ccc(Cl)cc1)C(=O)Nc1ccc2c(c1)OCCO2 (stereo unspecified),32.7%
6,CC1(C)Oc2ccc3ccc(=O)oc3c2/C(=C/NCCO)C1=O,4.08%
7,O=C1c2ccccc2C2=Nc3ccccc3SC(c3ccccc3F)C12 (stereo unspecified),59.2% (active)
8,CCN1CCN(C(=O)C2(NC(=O)Nc3cccc(F)c3)CCCCC2)CC1,6.11%
9,Cc1cc(C)cc(NC(=O)N2CCCCCCC2)c1,-11.9%
10,O=C1CC(NNc2ccccc2)C(=O)N1c1cccc(Cl)c1 (stereo unspecified),15.1%
11,COC[C@@H]1NS(=O)(=O)c2ccc(Br)cc2O[C@H]1c1ccccc1,6.78%
12,O=C(COC(=O)C1CCN(S(=O)(=O)c2ccc3c(c2)OCCO3)CC1)Nc1ccccc1OC(F)F,-22.5%
13,O=C1NC(O)CCN1C1CC(O)C(CO)O1 (stereo unspecified),2.05%
14,CCNC(=S)NNC(=O)c1ccc2ncccc2c1,1.76%
15,Cc1csc(SCC(=O)Nc2sccc2C#N)n1,56.5% (active)
16,CCn1c(Cc2ccc(OC)cc2)nnc1SCC(=O)Nc1ccc(N2CCOCC2)cc1,4.78%
17,CN(c1ccccc1)S(=O)(=O)c1cc(C(=O)N2CCN(c3ncccn3)CC2)ccc1Cl,-62.5%
18,CN(c1ccc2nc3ccccc3c(=O)n2n1)C1CCCCC1,105% (active)
19,Nc1nc(-c2sc3nc4c(cc3c2N)CCCC4)nc(N2CCOCC2)n1,-10.3%
20,CC(C)NC(=O)N1Cc2cc(C(=O)NCC(F)(F)F)nc(-c3cccc(-c4cc5ccccc5o4)c3)c2[C@@H]1CCO,37.6%
21,CCCCNC(=O)C[C@@H]1C[C@@]2(C(=O)OCC)CCC=C2N(Cc2cccc3ccccc23)C1=O,14.7%
22,CC(C)Cn1cc(-c2cncc3nccn23)cn1,5.78%
